Assay results reported in PubChem BioAssay (EPA / NIEHS).
Values joined by “and” are separate entries in the source; they are usually repeats but may differ in a detail not shown here. Equal values may be shown once. Records with an inconclusive call do not appear. Active and inactive are the calls of the source. Rule for the calls: active = hit-call score of the fitted dose curve at least 0.9, where 1 is the maximum; inconclusive = response in the unintended direction; inactive = score below 0.9.

Legend:
[1] = Tanguay_ZF_120hpf_AXIS_legacy: (Legacy) Oregon State University Tanguay Lab 120 Hour Post-fertilization zebrafish Assay for Body Axis Malformation (AID 2283635);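 for AC50: potency for an increased fraction of larvae scored with body axis malformation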
Summary of the method: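 Each dechorionated embryo was exposed alone from 6 hpf, with DMSO at 0.64% (vol/vol) and trimethyltin chloride 5 uM as positive control. Axis malformation was recorded at 120 hpf unless the embryo had died.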

[2] = Tanguay_ZF_120hpf_EYE_legacy: (Legacy) Oregon State University Tanguay Lab 120 Hour Post-fertilization zebrafish Assay for Eye Malformation (AID 2283636);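 note: binary presence or absence of eye malformation scored by brightfield in 120 hpf larvae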
Summary of the method: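 Dechorionated wild-type Tropical 5D zebrafish embryos were exposed statically from 6 hpf, one per well, to 120 hpf at 28C in sealed, foil-covered plates with 0.64% DMSO. Eye malformation was scored present/absent by brightfield microscopy against DMSO controls.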

[3] = Tanguay_ZF_120hpf_SNOU_legacy: (Legacy) Oregon State University Tanguay Lab 120 Hour Post-fertilization zebrafish Assay for Snout Malformation (AID 2283637)
Summary of the method: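 Tropical 5D wild-type zebrafish embryos, dechorionated with pronase at 4 hpf, were exposed singly from 6 hpf to 120 hpf statically at 28C in 0.64% DMSO. Snout malformation was scored present/absent by brightfield microscopy, fitted against DMSO.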

[4] = Tanguay_ZF_120hpf_JAW_legacy: (Legacy) Oregon State University Tanguay Lab 120 Hour Post-fertilization zebrafish Assay for Jaw Malformation (AID 2283638);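 for AC50: active means more embryos with jaw malformation than DMSO controls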
Summary of the method: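 Wild-type 5D embryos, chorion removed at 4 hpf, dosed singly from 6 hpf; 28C static, sealed, foil-covered, to 120 hpf. Endpoint: jaw defect yes/no (brightfield); mortality excludes scoring.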

[5] = Tanguay_ZF_120hpf_OTIC_legacy: (Legacy) Oregon State University Tanguay Lab 120 Hour Post-fertilization zebrafish Assay for Otic Vesicle Malformation (AID 2283639)
Summary of the method: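 Tropical 5D wild-type zebrafish embryos statically exposed in 0.64% DMSO at 28C until 120 hpf; 5uM trimethyltin chloride as positive control. Otic vesicle malformation scored present/absent by brightfield; dead embryos not scored; gain fitted versus DMSO.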

[6] = Tanguay_ZF_120hpf_PE_legacy: (Legacy) Oregon State University Tanguay Lab 120 Hour Post-fertilization zebrafish Assay for Pericardial Edema (AID 2283640);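 for AC50: potency for increased incidence of pericardial edema versus DMSO baseline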
Summary of the method: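 Zebrafish larvae are exposed from early development to 120 hpf at 28C, with 0.64% DMSO final. Each surviving larva receives a yes/no pericardial edema call by brightfield imaging, analysed relative to the DMSO baseline.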

[7] = Tanguay_ZF_120hpf_BRAI_legacy: (Legacy) Oregon State University Tanguay Lab 120 Hour Post-fertilization zebrafish Assay for Brain Malformation (AID 2283641)
Summary of the method: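 Static exposure of staged wild-type embryos until 120 hpf, kept at 28C with light excluded and final DMSO of 0.64% (vol/vol). Presence or absence of brain malformation was noted under brightfield; mortality precluded scoring.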

[8] = Tanguay_ZF_120hpf_SOMI_legacy: (Legacy) Oregon State University Tanguay Lab 120 Hour Post-fertilization zebrafish Assay for Somite Malformation (AID 2283647)
Summary of the method: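 Somitogenesis defects are recorded as binary calls in whole larvae at 120 hpf after continuous static chemical exposure starting at 6 hpf in dechorionated 5D embryos. DMSO serves as negative control and baseline.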

[9] = Tanguay_ZF_120hpf_PFIN_legacy: (Legacy) Oregon State University Tanguay Lab 120 Hour Post-fertilization zebrafish Assay for Pectoral Fin Malformation (AID 2283648);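 note: each larva judged yes or no for fin defect by brightfield with dead larvae skipped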
Summary of the method: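 Tropical 5D wild-type embryos, dechorionated with pronase at 4 hpf, were placed singly in wells at 6 hpf and statically exposed until 120 hpf at 28C, sealed and dark, with 0.64% (vol/vol) final DMSO; pectoral fin malformation scored present/absent.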

[10] = Tanguay_ZF_120hpf_PIG_legacy: (Legacy) Oregon State University Tanguay Lab 120 Hour Post-fertilization zebrafish Assay for Pigmentation Malformation (AID 2283650)
Summary of the method: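 Tropical 5D wild-type zebrafish embryos, dechorionated with pronase at 4 hpf, were exposed singly from 6 hpf to 120 hpf statically at 28C in sealed, dark plates with 0.64% DMSO; pigmentation scored present/absent by brightfield microscopy, fitted against DMSO.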

[11] = Tanguay_ZF_120hpf_SWIM_legacy: (Legacy) Oregon State University Tanguay Lab 120 Hour Post-fertilization zebrafish Assay for Swim Bladder Malformation (AID 2283654);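 note: swim bladder malformation in each larva scored yes or no under brightfield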
Summary of the method: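 Dechorionated Tropical 5D wild-type embryos, placed singly from 6 hpf, were statically exposed at 28C to 120 hpf with 0.64% DMSO final; swim bladder malformation was scored present/absent by brightfield microscopy, gain of signal relative to DMSO controls.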

[12] = Tanguay_ZF_120hpf_TRUN_legacy: (Legacy) Oregon State University Tanguay Lab 120 Hour Post-fertilization zebrafish Assay for Truncated Body (AID 2283655)
Summary of the method: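 Single dechorionated zebrafish embryos received test chemical from 6 hpf in 0.64% DMSO, kept at 28C. At 120 hpf, brightfield inspection noted any truncated body.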

[13] = Tanguay_ZF_120hpf_NC_legacy: (Legacy) Oregon State University Tanguay Lab 120 Hour Post-fertilization zebrafish Assay for Notochord and Tail Malformation (AID 2283656)
Summary of the method: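 Dechorionated Tropical 5D wild-type zebrafish embryos, one per well from 6 hpf, statically exposed to 120 hpf at 28C in 0.64% DMSO final. Notochord distortion scored present/absent by brightfield; dead embryos excluded.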

[14] = Tanguay_ZF_120hpf_CFIN_legacy: (Legacy) Oregon State University Tanguay Lab 120 Hour Post-fertilization zebrafish Assay for Caudal Fin Malformation (AID 2283649)
Summary of the method: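 Single dechorionated 5D wild-type embryos are dosed at 6 hpf (final DMSO 0.64%) and held statically at 28C. Caudal fin malformation is recorded as present or absent at 120 hpf under brightfield, excluding dead embryos.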

[15] = Tanguay_ZF_120hpf_CIRC_legacy: (Legacy) Oregon State University Tanguay Lab 120 Hour Post-fertilization zebrafish Assay for Circulatory Malformation (AID 2283651)
Summary of the method: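 Dechorionated wild-type 5D zebrafish embryos, one per well, statically exposed from 6 to 120 hpf at 28C with 0.64% DMSO; circulatory malformation scored present/absent by brightfield microscopy at 120 hpf, dead embryos excluded.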

[16] = system: Thyroperoxidase (TPO), gene 54314; test: CCTE_Simmons_AUR_rTPO: CCTE's Amplex UltraRed Assay for Thyroperoxidase (TPO) Inhibition, Simmons Lab (AID 2283662);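 for AC50: potency for loss of signal meaning inhibition of peroxidase activity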
Summary of the method: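 Rat thyroid microsomes (5 ug protein) with 25 uM Amplex UltraRed and 300 uM H2O2 in 200 mM phosphate buffer, 30 min at 37C in dark; fluorescence 544/590 nm. Eight concentrations, 5 nM–87.5 uM final, 0.5% DMSO, triplicate biological replicates.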

Measured: AC50

COc1cccc(-c2ccc(/C=C\CN3CCCCCC3)cc2Cl)c1
not listed: [14] | [15] | [16]
inactive: all other assays above

CCn1nc(Cc2ccccc2)cc1C1CCN(C[C@H]2C[C@H](N(C)[C@@H](C(=O)O)C(C)C)C[C@@H]2c2cccc(F)c2)CC1
active: [16] 30.7 µM
inactive: all other assays above

CCNc1ccccc1
inactive: all assays above

O=P(OC(CCl)CCl)(OC(CCl)CCl)OC(CCl)CCl
inactive: [15] | [13] | [16]
active: [1] 35.3 µM | [2] 36.7 µM | [3] 25.9 µM | [4] 36.3 µM | [5] 34.7 µM | [6] 28.2 µM | [7] 31.7 µM | [8] 9.13 µM | [9] 40.3 µM | [14] 30 µM | [10] 33.9 µM | [11] 25.9 µM | [12] 36.2 µM

CC[C@H](C)C(=O)O[C@H]1C[C@@H](C)C=C2C=C[C@H](C)[C@H](CC[C@@H]3C[C@@H](O)CC(=O)O3)[C@H]21
active: [16] 40.3 µM and 43.8 µM
not listed: [7]
inactive: all other assays above

COC(=O)c1ccccc1O
not listed: [16]
inactive: all other assays above

O=C(OC[C@H]1O[C@@H](OC(=O)c2cc(O)c(O)c(OC(=O)c3cc(O)c(O)c(O)c3)c2)[C@H](OC(=O)c2cc(O)c(O)c(OC(=O)c3cc(O)c(O)c(O)c3)c2)[C@@H](OC(=O)c2cc(O)c(O)c(OC(=O)c3cc(O)c(O)c(O)c3)c2)[C@@H]1OC(=O)c1cc(O)c(O)c(OC(=O)c2cc(O)c(O)c(O)c2)c1)c1cc(O)c(O)c(OC(=O)c2cc(O)c(O)c(O)c2)c1
active: [16] 1.03 µM
inactive: all other assays above

CC(C)=CCCC(C)=CC=O
active: [16] 43.8 µM
not listed: [9]
inactive: all other assays above

Fc1ccccc1[C@@H](F)COC1CCC(Nc2ncnc3[nH]ncc23)CC1 (stereo partly drawn)
active: [4] 38 µM | [6] 34.9 µM
not listed: [16]
inactive: all other assays above

NC(=O)NO
active: [16] 43.8 µM
not listed: [8]
inactive: all other assays above

CC(=O)OCCC(C)C
not listed: [8] | [9] | [10] | [15] | [16]
inactive: all other assays above

CCOc1cccc(-n2cc(C(=O)N3CCN(c4cc(C(=O)O)c5ccccc5c4)CC3)nc2-c2ccc(C)cc2)c1
active: [16] 43.8 µM
not listed: [15]
inactive: all other assays above

CC[C@H]1CC[C@H](NCc2cc3c(cc2OC)[C@H]2C[C@H]2C(=O)N3C)[C@H](c2ccccc2)N1
not listed: [7] | [15] | [16]
inactive: all other assays above

CCCN(C1CCN(C(=O)C2CCNCC2)CC1)[C@@H]1CCc2ccc(OC)cc2C1
not listed: [6]
inactive: all other assays above

CCCCC(CC)COC(=O)CCCCCCCCC(=O)OCC(CC)CCCC (stereo not drawn)
not listed: [6] | [16]
inactive: all other assays above

COc1ccc2sc(C(=O)Nc3nnn[nH]3)c(OC(C)C)c2c1
not listed: [6] | [10] | [16]
inactive: all other assays above
